Results filed as inconclusive are left out. The source made the active and inactive calls. How the source made its calls, unless noted: active means hit-call score of the fitted dose curve at least 0.9, where 1 is the maximum; inactive means score below 0.9.
How the values were obtained:
[1] = read-out: Monokine induced gamma interferon (MIG), CXCL9 (gene 4283); assay: BSK_3C_MIG: BioMAP Diversity Plus: 3C Assay for Monokine induced gamma interferon (MIG) Biomarker Activity (AID 2283021); settings: primary human endothelial cells (HUVEC); actives raise or lower the signal
How it was run: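 Primary human umbilical vein endothelial cells in the 3C system were exposed to chemical for 24 h, after which MIG was quantified by ELISA. Activity was fitted bidirectionally against DMSO as negative control and baseline.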

[2] = biological target: human Vitamin D Receptor (VDR), VDR (gene 7421) (UniProt P11473); assay: ATG_VDR_TRANS: Attagene TRANS-FACTORIAL HepG2 Assay for human Vitamin D Receptor (VDR) (AID 2283022; active means hit-call score of the fitted dose curve at least 0.9, where 1 is the maximum)
human Vitamin D Receptor (VDR), VDR (gene 7421), sequence (P11473 whole entry, looked up, the tested form may be a part): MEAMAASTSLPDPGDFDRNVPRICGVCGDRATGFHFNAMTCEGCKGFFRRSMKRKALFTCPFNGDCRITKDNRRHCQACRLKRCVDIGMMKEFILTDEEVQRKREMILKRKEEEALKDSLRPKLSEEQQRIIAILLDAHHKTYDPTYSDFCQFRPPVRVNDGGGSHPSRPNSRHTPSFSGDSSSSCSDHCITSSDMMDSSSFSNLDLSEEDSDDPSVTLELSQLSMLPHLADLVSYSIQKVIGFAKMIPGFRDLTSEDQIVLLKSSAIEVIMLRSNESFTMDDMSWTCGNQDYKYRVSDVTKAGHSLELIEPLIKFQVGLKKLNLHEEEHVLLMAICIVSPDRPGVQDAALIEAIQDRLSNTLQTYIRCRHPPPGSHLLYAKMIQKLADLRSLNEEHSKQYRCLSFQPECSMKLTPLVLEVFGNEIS
How it was run: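 Steps: transfect HepG2 with GAL4-UAS-driven reporter constructs; dose compounds 24 h; isolate RNA, reverse-transcribe, PCR-amplify with 6-FAM-labelled primer extension and HpaI digestion; quantify fragments by capillary electrophoresis relative to DMSO.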

[3] = read-out: Matrix Metallopeptidase 1 (MMP1), MMP1 (gene 4312); assay: BSK_BE3C_MMP1: BioMAP Diversity Plus: BE3C Assay for Matrix Metallopeptidase 1 (MMP1) Biomarker Activity (AID 2283024); settings: primary human bronchial epithelial cells; actives raise or lower the signal
How it was run: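 Primary human bronchial epithelial cells were dosed with test chemicals, and MMP1 levels were measured by ELISA 24 h later. Data were fitted bidirectionally against DMSO as the negative control and activity baseline.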

[4] = BSK_3C_Vis: BioMAP Diversity Plus: 3C Assay for Morphology Visualization (AID 2283025); settings: primary human endothelial cells (HUVEC);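 further: fitted both ways so gain or loss versus DMSO counts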
How it was run: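 Human umbilical vein endothelial cells in the 3C system were imaged by light microscopy 24 h after chemical dosing to record cell morphology. Activity was fitted bidirectionally against DMSO as negative control and baseline; the endpoint serves as a background control.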

[5] = read-out: Pselectin, SELP (gene 6403); assay: BSK_4H_Pselectin: BioMAP Diversity Plus: 4H Assay for Pselectin Biomarker Activity (AID 2283026); settings: primary human endothelial cells (HUVEC); actives raise or lower the signal
How it was run: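 Primary human umbilical vein endothelial cells were exposed to test chemical for 24 h, then cell-surface P-selectin was quantified by ELISA. Activity was fitted bidirectionally against DMSO as negative control and baseline.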

[6] = BSK_4H_SRB: Viability Assessment in the BioMAP Diversity Plus: 4H Assay (AID 2283027); settings: primary human endothelial cells (HUVEC);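 further: cells exposed to compound for 24 h before staining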;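 on AC50: curves fitted both ways versus DMSO so AC50 may be loss or gain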
How it was run: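 Human umbilical vein endothelial cells, 24 h after chemical dosing; total protein measured by 0.1% sulforhodamine B staining after 10% TCA fixation, read at 560 nm. Bidirectional fitting against DMSO.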

[7] = BSK_BE3C_SRB: Viability Assessment in the BioMAP Diversity Plus: BE3C Assay (AID 2283028); settings: primary human bronchial epithelial cells;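 on AC50: fitted both ways so AC50 may mark signal gain or loss versus DMSO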
How it was run: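 Cells (human bronchial epithelial, primary) are treated with chemicals, and after 24 h the parallel cultures are fixed in 10% TCA. These are then stained with 0.1% SRB and read at 560 nm. Gain or loss of signal is fitted relative to DMSO.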

[8] = read-out: Thrombomodulin, THBD (gene 7056); assay: BSK_3C_Thrombomodulin: BioMAP Diversity Plus: 3C Assay for Thrombomodulin Biomarker Activity (AID 2283029); settings: primary human endothelial cells (HUVEC); actives raise or lower the signal
How it was run: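 Primary human umbilical vein endothelial cells (3C system) were exposed to chemical for 24 h, then thrombomodulin levels were measured by ELISA. Activity was fitted bidirectionally against the DMSO negative control as baseline.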

[9] = read-out: Urokinase-type plasminogen activator receptor (uPAR), PLAUR (gene 5329); assay: BSK_4H_uPAR: BioMAP Diversity Plus: 4H Assay for Urokinase-type plasminogen activator receptor (uPAR) Biomarker Activity (AID 2283030); settings: primary human endothelial cells (HUVEC); actives raise or lower the signal
How it was run: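 Cell-surface uPAR ELISA signal, measured 24 h after dosing human umbilical vein endothelial cells, was analyzed with bidirectional fitting relative to DMSO. Parallel SRB staining of total protein tracked overt cytotoxicity.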

[10] = read-out: Vascular endothelial growth factor receptor 2 (Homo sapiens) (UniProt P35968); assay: BSK_4H_VEGFRII: BioMAP Diversity Plus: 4H Assay for Vascular endothelial growth factor receptor 2 (VEGFR2) Biomarker Activity (AID 2283031); settings: primary human endothelial cells (HUVEC); actives raise or lower the signal;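 on AC50: cell-surface VEGFR2 protein level quantified by ELISA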
How it was run: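 ELISA read-out of VEGFRII in primary human umbilical vein endothelium, taken 24 h after chemical treatment. Responses are expressed relative to DMSO, with bidirectional fitting.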

[11] = read-out: Human Leukocyte Antigen - DR isotype (HLADR), HLA-DRA (gene 3122); assay: BSK_BE3C_HLADR: BioMAP Diversity Plus: BE3C Assay for Human Leukocyte Antigen - DR isotype (HLADR) Biomarker Activity (AID 2283032); settings: primary human bronchial epithelial cells; actives raise or lower the signal
How it was run: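 Human primary bronchial epithelial cells in the BE3C system were exposed to chemicals for 24 h, after which HLA-DR levels were quantified by ELISA. Activity was fitted bidirectionally, gain or loss of signal, against DMSO as negative control and baseline.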

[12] = read-out: Vascular cell adhesion molecule 1 (VCAM1), VCAM1 (gene 7412); assay: BSK_4H_VCAM1: BioMAP Diversity Plus: 4H Assay for Vascular cell adhesion molecule 1 (VCAM1) Biomarker Activity (AID 2283033); settings: primary human endothelial cells (HUVEC); actives raise or lower the signal
How it was run: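 Primary human umbilical vein endothelial cells were exposed to chemicals for 24 h, after which VCAM-1 was quantified by ELISA. Responses were fitted bidirectionally against DMSO as negative control and activity baseline.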

[13] = read-out: Interferon-gamma inducible Protein 10 (IP10), CXCL10 (gene 3627); assay: BSK_BE3C_IP10: BioMAP Diversity Plus: BE3C Assay for Interferon-gamma inducible Protein 10 (IP10) Biomarker Activity (AID 2283034); settings: primary human bronchial epithelial cells; actives raise or lower the signal
How it was run: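 Human primary bronchial epithelial cells were exposed to chemicals for 24 hours, after which IP-10 levels were measured by ELISA. Data were fitted bidirectionally against DMSO, which served as the negative control and activity baseline.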

[14] = read-out: Monokine induced gamma interferon (MIG), CXCL9 (gene 4283); assay: BSK_BE3C_MIG: BioMAP Diversity Plus: BE3C Assay for Monokine induced gamma interferon (MIG) Biomarker Activity (AID 2283035); settings: primary human bronchial epithelial cells; actives raise or lower the signal
How it was run: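 Primary human bronchial epithelial cells treated for 24 h; MIG levels measured by ELISA, fitted bidirectionally versus DMSO. Parallel SRB total-protein staining assessed cytotoxicity.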

[15] = read-out: Transforming growth factor beta 1 (TGFb1), TGFB1 (gene 7040); assay: BSK_BE3C_TGFb1: BioMAP Diversity Plus: BE3C Assay for Transforming growth factor beta 1 (TGFb1) Biomarker Activity (AID 2283036); settings: primary human bronchial epithelial cells; actives raise or lower the signal
How it was run: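 Human primary bronchial epithelial cells (BE3C system) were dosed with chemical and TGF-b1 levels measured by ELISA at 24 h. Activity was fitted bidirectionally relative to DMSO negative control as baseline.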

[16] = read-out: urokinase plasminogen activator (uPA), PLAU (gene 5328); assay: BSK_BE3C_uPA: BioMAP Diversity Plus: BE3C Assay for urokinase plasminogen activator (uPA) Biomarker Activity (AID 2283038); settings: primary human bronchial epithelial cells; actives raise or lower the signal
How it was run: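 Bronchial epithelial cells (human, primary); chemical 24 h; uPA by ELISA; bidirectional fit vs DMSO. SRB (0.1%, after 10% TCA fixation, 560 nm) in parallel cultures for cytotoxicity.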

[17] = read-out: Urokinase-type plasminogen activator receptor (uPAR), PLAUR (gene 5329); assay: BSK_BE3C_uPAR: BioMAP Diversity Plus: BE3C Assay for Urokinase-type plasminogen activator receptor (uPAR) Biomarker Activity (AID 2283039); settings: primary human bronchial epithelial cells; actives raise or lower the signal
How it was run: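 Primary human bronchial epithelial cells were dosed with chemical and harvested 24 h later; uPAR was quantified by ELISA. Activity was fitted bidirectionally against DMSO as negative control and baseline.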

[18] = read-out: Interleukin-6 (IL6), IL6 (gene 3569); assay: BSK_CASM3C_IL6: BioMAP Diversity Plus: CASM3C Assay for Interleukin-6 (IL6) Biomarker Activity for (AID 2283040); settings: primary human coronary artery smooth muscle cells; actives raise or lower the signal
[19] = BSK_3C_SRB: Viability Assessment in the BioMAP Diversity Plus: 3C Assay (AID 2283023); settings: primary human endothelial cells (HUVEC);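 further: fitted both ways against DMSO so a hit may be signal rise or drop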
How it was run: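 Absorbance at 560 nm of sulforhodamine B-stained (0.1%) total protein served as a cytotoxicity readout in human umbilical vein endothelial cells, 24 h after chemical treatment. Signal was fitted bidirectionally relative to DMSO.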

[20] = read-out: Plasminogen activator inhibitor-1 (PAI1), SERPINE1 (gene 5054); assay: BSK_BE3C_PAI1: BioMAP Diversity Plus: BE3C Assay for Plasminogen activator inhibitor-1 (PAI1) Biomarker Activity (AID 2283037); settings: primary human bronchial epithelial cells; actives raise or lower the signal
How it was run: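 Human primary bronchial epithelial cells were exposed to chemical for 24 h, then PAI-1 was quantified by ELISA. Activity was fitted bidirectionally relative to the DMSO negative control baseline.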

Measured: AC50

Oc1ccccc1O
active: [5] 9.58 µM | [6] 5.94 µM | [12] 5.53 µM
not listed: [19] | [20]
inactive: all other assays above

Nc1nc(Cl)nc2c1ncn2[C@H]1C[C@H](O)[C@@H](CO)O1
active: [4] 38.6 µM | [9] 18.5 µM | [10] 2.65 µM
not listed: [2]
inactive: all other assays above

CCOCCOCCO
not listed: [2] | [8] | [19]
inactive: all other assays above

CCCCC(CC)COC(=O)CCCCCCCC(=O)OCC(CC)CCCC (stereo not given)
not listed: [2] | [19] | [20]
inactive: all other assays above

Nc1nc(=S)c2[nH]cnc2[nH]1
not listed: [2] | [8] | [12] | [20]
inactive: all other assays above

Cc1ccc(-c2cc(C(F)(F)F)nn2-c2ccc(S(N)(=O)=O)cc2)cc1
active: [3] 31.7 µM | [4] 37.5 µM | [5] 25.8 µM | [6] 28 µM | [7] 35.7 µM | [8] 28.4 µM | [9] 20 µM | [11] 33.4 µM | [12] 32.7 µM | [13] 30.6 µM | [14] 39.1 µM | [15] 20 µM | [20] 36.6 µM | [16] 35.9 µM | [17] 31.6 µM | [18] 32.9 µM
inactive: [10]

CC(N)=O
not listed: [2] | [19]
inactive: all other assays above

CCCC[C@H]1CN(CC2CCOCC2)C(=O)OC12CCN(C1(C)CCN(C(=O)c3c(C)ncnc3C)CC1)CC2
not listed: [2] | [8]
inactive: all other assays above
